USP2a inh – qHTS Assay for Inhibitors of Ubiquitin-specific Protease USP2a Using CHOP2 as the Reporter; Ubiquitin carboxyl-terminal hydrolase 2 (Homo sapiens), O75604; USP2 core, Ub-CHOP2 coupled fluorogenic reporter, 485/531; Potency, µM (top dose mostly 38.3 µM), hits mostly inhibitors; actives 0.01% (n = 330,000)
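Deubiquitinase activity read as fluorescence (485/531 nm) after Ub-CHOP2 cleavage activates the enterokinase reporter on its substrate; USP2 core 10nM, Ub-CHOP2 and substrate 25nM each, 30min compound preincubation then 60min RT; data normalized to NEM, curves fitted.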
PGK inhibitor – qHTS Assay to Find Inhibitors of Phosphoglycerate Kinase; Phosphoglycerate kinase, glycosomal (Trypanosoma brucei brucei), P07378; PGK/GAPDH coupled, Kinase-Glo luminescence, 60 min; Potency, µM (doses to about 57.5 µM), hits mostly inhibitors; actives 0.043% (n = 380,000); AID 602233, 2012; note: nearly all actives have a fitted effect of over 60% in size
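Luminescent ATP detection (Kinase-Glo Plus) follows a 60-minute room-temperature incubation, with wells lacking PGK as controls. Buffer: 100 mM TEA (pH 7.6), 5 mM MgCl2, 0.01% Tween-20. Coupling enzyme GAPDH (100 nM final) supplies unstable 1,3-BPG in-well.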
Tb PFK inh – qHTS Assay to Find Inhibitors of T. brucei phosphofructokinase | ATP-dependent 6-phosphofructokinase (Trypanosoma brucei brucei), O15648 | actives 0.17% (n = 330,000) | AID 485367, 2010 | T. brucei PFK, ADP-Glo luminescence | Potency, µM (doses to about 57.5 µM), most hits filed as inhibitors; note: nearly all actives have a fitted effect of over 60% in size
Target sequence (O15648 whole entry, looked up): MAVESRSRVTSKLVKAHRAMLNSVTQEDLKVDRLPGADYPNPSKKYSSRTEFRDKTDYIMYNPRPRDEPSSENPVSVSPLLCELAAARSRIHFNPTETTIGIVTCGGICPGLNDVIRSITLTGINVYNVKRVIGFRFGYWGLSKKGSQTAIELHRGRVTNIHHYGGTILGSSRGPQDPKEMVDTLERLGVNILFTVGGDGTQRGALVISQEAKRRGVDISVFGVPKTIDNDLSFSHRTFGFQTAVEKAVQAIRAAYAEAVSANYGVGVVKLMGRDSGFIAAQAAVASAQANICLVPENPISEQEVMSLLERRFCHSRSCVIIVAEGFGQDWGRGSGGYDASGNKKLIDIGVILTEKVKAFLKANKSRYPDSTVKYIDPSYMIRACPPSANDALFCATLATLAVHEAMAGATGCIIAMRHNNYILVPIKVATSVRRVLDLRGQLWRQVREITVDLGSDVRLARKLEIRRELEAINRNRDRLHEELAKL
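Compounds were pin-transferred as a titration series up to 57 uM into substrate buffer (0.5 mM F6P, 0.1 mM ATP, pH 8.0), then 1.25 nM PFK was added and reactions ran 45 min before ADP-Glo detection.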
GCN5L2 inh – qHTS Assay for Inhibitors of GCN5L2 | Histone acetyltransferase KAT2A (Homo sapiens), Q92830 | GCN5L2 HAT assay, ThioGlo1 CoA-SH fluorescence | Potency, µM (highest dose often 58.9 µM), hits mostly inhibitors | actives 0.21% (n = 390,000) | AID 504327, 2011
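ThioGlo1-coupled HAT assay: 20nM GCN5L2, 70uM acetyl-CoA, 75uM H3(1-25) peptide, pH 7.5. Fluorescence read at 340/540nm at start and after 20 min at room temperature.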
GLS inh – qHTS for Inhibitors of Glutaminase (GLS) | Potency, µM (highest dose often 45.5 µM), hits mostly inhibitors | actives 0.21% (n = 410,000) | GLS enzymatic activity, qHTS titration | Glutaminase kidney isoform, mitochondrial (Homo sapiens), O94925
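Two-point fluorescence kinetic (t0, 30 min RT) for hKGA; glutamate detected via glutamate oxidase–HRP–Amplex Red. Substrate: 1 mM L-glutamine solution; buffer 45 mM KH2PO4, pH 8.2.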
Of the large screens only hits and unclear results are named; the others gave an inactive call; ! = not confirmed by another sample. Most compounds without a hit are left out; they make up all but 0.52% or so of the library. Calls come from the whole dose curve; as a rule, active = well fitted curve in the direction sought with a large enough effect; inconclusive = small, poorly fitted or top-dose-only effect, or another doubt; inactive = no such curve, though single readings can be large; an effect the other way counts as inactive or inconclusive.

CCOc1cc(/C=C2\CN(CC)C/C(=C\c3ccc(O)c(OCC)c3)C2=O)ccc1O	GLS inh 13µM
O=S(=O)(Nc1ccc(O)c2ccccc12)c1cccs1	GLS inh 11µM
CN1C[C@H]2c3ccccc3Oc3ccc(Cl)cc3[C@@H]2C1	none (no result: USP2a inh, PGK inhibitor, Tb PFK inh, GCN5L2 inh)
O=S(=O)(Nc1cccc2ccccc12)c1cccs1	none
CN1CCN(S(=O)(=O)c2ccc3c(c2)C(C)(C)C(=O)N3C)CC1	none
COc1ccc2[nH]c(=O)c(C(=O)O)cc2c1	none
COc1cc2cc(Oc3ccc4ccc(=O)oc4c3)c(=O)oc2cc1OC1OC(COC(=O)CC(C)(O)CC(=O)O)C(O)C(O)C1O (stereo not drawn)	GLS inh inconclusive
O=C(O)CN1C(=O)/C(=C\c2cc(Br)ccc2OCc2ccccc2Cl)SC1=S	GCN5L2 inh inconclusive
COc1cc(/C=C2\CCC/C(=C\c3ccc(O)c(OC)c3)C2=O)ccc1O	GCN5L2 inh inconclusive
CC(C)CCNC(=O)c1ccc2c(c1)NC(=O)C(CS(=O)(=O)Cc1ccc(F)cc1)N2 (stereo not drawn)	GLS inh 12.6µM (no result: USP2a inh, Tb PFK inh)
NC(=O)COc1ccc(Nc2nnc(-c3ccc(O)cc3)c3ccccc23)cc1	GLS inh 7.9µM
COc1cc(/C=N/NC(=O)c2cc(-c3ccco3)nc3ccccc23)cc(OC)c1O	none
COc1ccc(/C=N/N(Cc2ccccc2)c2ccccc2)cc1O	GLS inh 15.8µM
O=C(c1ccc(Cl)cc1)c1cnc(Nc2ccccc2Cl)s1	none
COc1cc2c(cc1O)CCN[C@@]21CS[C@H]2c3c(OC(C)=O)c(C)c4c(c3C(COC1=O)N1C2C2c3c(cc(C)c(OC)c3O)CC([C@@H]1O)N2C)OCO4 (stereo partly drawn)	GLS inh 22µM (no result: USP2a inh, PGK inhibitor, Tb PFK inh)
CC(=O)c1cccc(N(C(=O)Cn2nnc3ccccc32)C(C(=O)NC2CCCCC2)c2cn(C)nc2C)c1 (stereo not drawn)	GLS inh 7.9µM
COC(=O)COc1ccc(-c2nnc(Nc3ccc(O)cc3)c3ccccc23)cc1	none (no result: USP2a inh, Tb PFK inh)
COc1ccc(OC)c(-c2csc(NC(=O)COC(=O)c3ccc(NC(=O)CC#N)cc3)n2)c1	USP2a inh inconclusive, PGK inhibitor inconclusive, Tb PFK inh 21µM, GCN5L2 inh inconclusive
Cc1cc(C(=O)NNC(=O)/C=C/c2ccco2)c(C)o1	PGK inhibitor inconclusive, GLS inh 10µM
CC(C)(C)C1=CC(=Nc2ccccc2N)C=C(C(C)(C)C)C1=O	none
O=C(O)c1cc(N=Nc2ccc(-c3ccc(N=Nc4ccc(O)c(C(=O)O)c4)cc3)cc2)ccc1O	GCN5L2 inh 3.16µM (no result: USP2a inh, PGK inhibitor, Tb PFK inh, GLS inh)
O=C(O)c1cc(N=Nc2ccc(O)c(C(=O)O)c2)ccc1O	none (no result: USP2a inh, PGK inhibitor, Tb PFK inh)
CCN(CC)c1ccc(/C=C2\CCC(/C=N/NC(=O)c3ccc(=O)n(C)c3)=C2N2CCOCC2)cc1	GLS inh 7.1µM
COc1cc(C2c3c(-c4ccccc4O)n[nH]c3C(=O)N2Cc2ccco2)ccc1OCC(C)C (stereo not drawn)	none (no result: USP2a inh, Tb PFK inh)
S=c1[nH]c(-c2ccccc2)cn1/N=C/c1ccncc1	Tb PFK inh inconclusive, GLS inh 10µM
S=c1[nH]nc(Nc2ccccc2Cl)s1	Tb PFK inh inconclusive, GCN5L2 inh 25.1µM, GLS inh inconclusive
CC(C)(C)C1=CC(=O)C(=O)C(C(C)(C)C)=C1	Tb PFK inh inconclusive, GCN5L2 inh inconclusive, GLS inh 5.62µM (no result: PGK inhibitor)
Cn1c(=O)c(=O)n(C)c2cc(S(=O)(=O)CCC(=O)Nc3ccc(F)cc3)ccc21	GCN5L2 inh 1.3µM!
N#CC1=C2SCN(c3ccccc3)CN2C(=O)CC1c1cccs1 (stereo not drawn)	GCN5L2 inh inconclusive
COc1ccc(/C=C\c2nc(=O)c3ccccc3o2)cc1	none
O=c1n(CCCN2CCN(c3cccc(Cl)c3)CC2)nc2ccccn12	GCN5L2 inh 11µM!
CCc1ccc(NC(=O)CC2C(=O)N(c3cccc(C)c3)C(=O)N2CCC(C)C)cc1 (stereo not drawn)	none (no result: USP2a inh, Tb PFK inh)
CC1=CC(=O)c2c(O)ccc(O)c2C1=O	USP2a inh inconclusive, Tb PFK inh inconclusive, GCN5L2 inh 12.6µM (no result: PGK inhibitor, GLS inh)
Cc1c(CCC(=O)O)c(=O)oc2cc(O)ccc12	GCN5L2 inh 28µM
